40 compounds from PubChem BioAssay (EPA / NIEHS) can be followed below.

Activity calls are given as the source filed them. Rule for the calls: active = hit-call score of the fitted dose curve at least 0.9, where 1 is the maximum; inactive = score below 0.9.

Sequence of Nuclear respiratory factor 1 (Homo sapiens) (Q16656 whole entry, looked up): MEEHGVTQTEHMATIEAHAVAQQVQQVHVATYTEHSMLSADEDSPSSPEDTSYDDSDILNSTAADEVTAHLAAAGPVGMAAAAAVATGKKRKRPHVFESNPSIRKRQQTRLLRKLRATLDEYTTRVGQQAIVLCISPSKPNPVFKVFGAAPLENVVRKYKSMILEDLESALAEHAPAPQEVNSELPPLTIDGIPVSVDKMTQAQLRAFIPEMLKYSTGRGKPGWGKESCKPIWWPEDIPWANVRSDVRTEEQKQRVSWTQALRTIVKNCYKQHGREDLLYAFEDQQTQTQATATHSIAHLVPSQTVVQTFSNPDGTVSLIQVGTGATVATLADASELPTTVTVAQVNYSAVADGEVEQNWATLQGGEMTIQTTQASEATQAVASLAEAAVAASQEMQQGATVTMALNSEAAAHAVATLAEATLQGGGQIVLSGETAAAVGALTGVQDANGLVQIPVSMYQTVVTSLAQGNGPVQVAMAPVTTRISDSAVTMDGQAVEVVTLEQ

The test addresses Nuclear respiratory factor 1 (Homo sapiens) (UniProt Q16656). Put plainly: ATG_NRF1_CIS: Attagene CIS-FACTORIAL HepG2 Assay for human Nuclear Respiratory Factor 1 (NRF1) Orphan Gene (AID 2282987). The following applies: HepG2 NRF1 cis-element reporter, Attagene multiplex; actives raise or lower the signal. As for the experimental part: ATG_CIS is a cell-based, multiplexed-readout assay that uses HepG2, a human liver cell line, with measurements taken at 24 hours after chemical dosing in a 24-well plate.ATG_NRF1_CIS is one of 52 assay component(s) measured or calculated from the ATG_CIS assay. It is designed to make measurements of mRNA induction, a form of inducible reporter, as detected with fluorescence intensity signals by Reverse transcription polymerase chain reaction (RT-PCR) and Capillary electrophoresis technology.Data from the assay component ATG_NRF1_CIS was analyzed into 1 assay endpoint. This assay endpoint, ATG_NRF1_CIS, was analyzed with bidirectional fitting relative to DMSO as the negative control and baseline of activity. Using a type of inducible reporter, measures of mRNA for gain or loss-of-signal activity can be used to understand the reporter gene at the transcription factor-level as they relate to the gene NRF1. Furthermore, this assay endpoint can be referred to as a primary readout, because this assay has produced multiple assay endpoints where this one serves a reporter gene function. To generalize the intended target to other relatable targets, this assay endpoint is annotated to the dna binding intended target family, where the subfamily is nuclear respiratory factors.
Human liver HepG2 cells are transiently transfected with multiple reporter transcription units (MRTUs) in 6-well plates using FuGene 6 reagent (Roche; 3 ml FuGene/1 mg DNA). The MRTU constructs are regulated by a cis-regulating element (promoter). […] A major difference between the CIS and TRANS system is that in CIS activities of endogenous TFs are measured, whereas the TRANS assay evaluates changes in activities of exogenous, chimeric NR-Gal4 proteins. […] At the end of 24 hour incubation, total RNA was isolated using TriZol reagent (Invitrogen). The isolated RNA is then reverse-transcribed using oligo(dT) primer and Mo-MLV reverse transcriptase (Invitrogen) with DNAse I (Ambion) treatment for 30 min. The one-tenth of the produced cDNA was amplified by PCR using Taq DNA polymerase (Invitrogen) and two reporter sequence-specific primers. The PCR products were fluorescently labeled by primer extension with 6-arboxyfluorescein (6-FAM) 5'-labeled reporter sequence-specific primer (2 min at 95 C, 20 s at 68 C and 10 min at 72 C) and these products were digested with 5U of HpaI (New England Biolabs) for 2h at 37 C. The fragments were purified using Qiaquick PCR columns (Qiagen), analyzed on an ABI 3130xL genetic analyzer (Applied Biosystems) with peak positions identified by using a set of X-rhodamine (ROX)-labeled MapMarker1000 molecular weight standards (BioVentures). The raw capillary electrophoresis data was processed using Attagraph software (Attagene).
Take `NNC(N)=S`: the result was inactive.

With `ClC(Cl)c1ccccc1`, the compound was called inactive.

Turning to `C=CC(=O)OCC(F)(F)C(F)F`, the call was inactive.

Regarding `COC(N)=O`, the call was inactive.

Take `O=c1ssc(Cl)c1Cl`: the half-maximal activity concentration (AC50) was 33.4 µM (active).

Regarding `N#Cc1cc([N+](=O)[O-])ccc1N`, the result was inactive.

`CCOP(=S)(OCC)SCSc1ccc(Cl)cc1`: the outcome was inactive.

As to `c1ccc(OP(Oc2ccccc2)Oc2ccccc2)cc1`, the compound was classed as inactive.

As to `CCCCOCCOP(=O)(OCCOCCCC)OCCOCCCC`, the result was inactive.

In the case of `COCCOCCO`, the compound was classed as inactive.

`N#Cc1ccc(O)cc1`: the compound was called inactive.

Regarding `C=CC(=O)OCC(CC)(COC(=O)C=C)COC(=O)C=C`, the compound was called inactive.

Take `OCC(F)(F)OC(F)(F)C(F)(F)OC(F)(F)C(F)(F)OC(F)(F)CO`: the call was inactive.

For `COP(=O)(O)OC`, the call was inactive.

With `C=C(C)C(=O)OCC1CO1` (stereo not given), the result was inactive.

For `FC(F)(F)C(F)(C(F)(F)F)C(F)(F)C(F)(F)CC1CO1` (stereo not given), the outcome was inactive.

As to `O=C(O)C(F)(OC(F)(F)C(F)(F)C(F)(F)F)C(F)(F)F` (stereo not given), the outcome was inactive.

Turning to `Clc1ccc(Oc2ccccc2)cc1`, the compound was classed as inactive.

Take `OCC1CO1` (stereo not given): the compound was called inactive.

As for `CCOc1ccc(C(C)(C)COCc2cccc(Oc3ccccc3)c2)cc1`, the compound was called inactive.

Regarding `Oc1ccc(I)cc1`, the compound was called inactive.

`O=C(CBr)OCc1ccccc1`: the outcome was inactive.

As to `CCCCC(CC)COC(=O)c1c(Br)c(Br)c(Br)c(Br)c1C(=O)OCC(CC)CCCC` (stereo not given), the result was inactive.

Consider `CC(O)C#N` (stereo not given), for which the compound was called inactive.

`CCOS(=O)(=O)OCC`: the compound was classed as inactive.

On to `N#Cc1c(-c2ccc(Cl)cc2)[nH]c(C(F)(F)F)c1Br`, for which the outcome was inactive.

As to `CCCCOCC1CO1` (stereo not given), the result was inactive.

As to `[N-]=[N+]=[N-]`, the result was inactive.

In the case of `Cc1cc(C)c(C(=O)P(=O)(c2ccccc2)c2ccccc2)c(C)c1`, the result was inactive.

Take `Nc1ccc([N+](=O)[O-])cc1Cl`: the compound was classed as inactive.

For `O=S(=O)(c1ccc(O)cc1)c1ccc(O)cc1`, the result was inactive.

On to `O=NN1CCCC1`, for which the outcome was inactive.

`COP(N)(=S)OC`: the compound was called inactive.

As for `O=P(OCC(Br)CBr)(OCC(Br)CBr)OCC(Br)CBr` (stereo not given), the concentration at half-maximal activity (AC50) is 18.6 µM (active).

Take `CCOP(=S)(Oc1ccc([N+](=O)[O-])cc1)c1ccccc1` (stereo not given): the call was inactive.

As to `ClC(Cl)(Cl)c1ccccc1`, the result was inactive.

For the compound `C/C(=N\NC(=O)Nc1cc(F)cc(F)c1)c1ncccc1C(=O)O`, the call was inactive.

In the case of `CC(C)CBr`, the call was inactive.

As for `CC1=C(C(=O)Nc2ccccc2)S(=O)(=O)CCO1`, the result was inactive.

For the compound `CCOC(=O)c1ccccc1C(=O)OCC`, the compound was called inactive.

A word on the AC50: it is the concentration giving half of the maximal activity seen.
